Consider eight molecules from PubChem BioAssay (NCI).

The assay in a line: NCI Yeast Anticancer Drug Screen. Data for the rad52 strain (AID 147).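 Further: 0% = growth of vehicle-treated control cultures.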 The following applies: S. cerevisiae rad52 mutant growth inhibition, hits give high values. As to the method: Growth inhibition of yeast strains with defined genetic alterations is measured as a screen for potential anti-cancer activity. Selected strains with alterations in DNA damage repair or cell cycle control were exposed to compounds and growth inhibition was measured relative to vehicle treated controls. The strain used in this assay is rad52

Compounds without any hit were thinned out: in the full panel of roughly 79,000, 15% have a hit. A number with no mark means an inactive call. Calls of active or inactive are those of the source. No stated cut-off is given here; in the data, active means growth inhibition above about 70%; inactive means the rest.

Take `CCCCCC(=O)c1ccc(O)cc1O`: the growth inhibition by setting is: (at 1.2 µM) -14%; (at 3.7 µM) 1%; (at 11.0 µM) 10%; (at 33.0 µM) 90% (active); (at 100.0 µM) 98% (active).

With `O=[N+]([O-])c1c(/C=N/Nc2ccccc2)oc(-c2ccc3c(c2)OCO3)c1-c1ccc2c(c1)OCO2`, the growth inhibition is, setting by setting: (at 1.2 µM) 0%; (at 3.7 µM) 6%; (at 11.0 µM) 20%; (at 33.0 µM) 67%; (at 100.0 µM) 88% (active).

Take `CCOC(=O)C1=C(C)NC(C)=C(C(=O)OCC)C1c1ccccc1Cl`: the growth inhibition reads like this: (at 1.2 µM) -25%; (at 3.7 µM) -10%; (at 11.0 µM) 4%; (at 33.0 µM) 42%; (at 100.0 µM) 93% (active).

Consider `CCCCC(CC)C(=O)Oc1ccc(C(=O)c2ccccc2)c(O)c1` (stereo not given), for which the growth inhibition was 4% (at 1.2 µM); 3% (at 3.7 µM); 6% (at 11.0 µM); 61% (at 33.0 µM); 98% (active) (at 100.0 µM).

For `O=C(O)c1ccccc1.[Ag]`, the growth inhibition is 72% (active) (at 1.2 µM); 101% (active) (at 3.7 µM); 99% (active) (at 11.0 µM); 98% (active) (at 33.0 µM); 98% (active) (at 100.0 µM).

Regarding `O=C1C=CC(=O)N1c1ccc2c(c1)OCO2`, the growth inhibition runs as follows: (at 1.2 µM) 11%; (at 3.7 µM) 94% (active); (at 11.0 µM) 100% (active); (at 33.0 µM) 100% (active); (at 100.0 µM) 100% (active).

`O=C(/C=C/c1cccc2ccccc12)c1ccc(Cl)cc1`: the growth inhibition was 7% (at 1.2 µM); 7% (at 3.7 µM); 7% (at 11.0 µM); -4% (at 33.0 µM); -13% (at 100.0 µM).

Turning to `O=Nc1ccc(Nc2ccccc2)cc1`, the growth inhibition reads like this: (at 1.2 µM) -40%; (at 3.7 µM) -58%; (at 11.0 µM) -71%; (at 33.0 µM) -11%; (at 100.0 µM) 96% (active).
